# In PubChem BioAssay AID1159580 (chemical genetic matrix, 2015):
# In all, about 5,500 compounds went through this assay and about 2,000 (36%) were called active. Another 18% or so got no clear call; they are omitted. This is one part of the list. Values without a mark were called inactive. No stated cut-off is given here; in the data, active means normalized growth mostly below about 0.91 (no sharp cut-off); inconclusive means no clear call, values can overlap the other calls; inactive means mostly above about 0.92.
# Test: chemical genetic growth profiling, strain panel (AID 1159580);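 further: tested at 20 µM; growth read once vehicle control cultures reached saturation at 30 °C; 1 = growth at the plate median or of vehicle wells; lower values mean less growth of the strain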
# Conditions: S. cerevisiae deletion strains, growth OD
structure (smiles),measurement,setting,value
CC(C)COC(=O)OCN1C(=O)CN(CCN2CC(=O)N(COC(=O)OCC(C)C)C(=O)C2)CC1=O,normalized growth,"locus YAL040C, strain CLN3, active compounds read low",1.01
same,normalized growth,"locus YCL061C, strain MRC1 (second series), active compounds read low",1.01
same,normalized growth,"locus YDR150W, strain NUM1, active compounds read low",1.01
same,normalized growth,"locus YDR363W, strain ESC2, active compounds read low",1.01
same,normalized growth,"locus YER002W, strain NOP16, active compounds read low",0.997
same,normalized growth,"locus YGR078C, strain PAC10, active compounds read low",1
same,normalized growth,"locus YJR075W, strain HOC1, active compounds read low",1.01
same,normalized growth,"locus YMR307W, strain GAS1, active compounds read low",1.01
same,normalized growth,"locus YNL175C, strain NOP13, active compounds read low",1
same,normalized growth,"locus YNL197C, strain WHI3, active compounds read low",0.999
same,normalized growth,"locus YNL224C, strain SQS1, active compounds read low",0.996
same,normalized growth,"locus YNL322C, strain KRE1, active compounds read low",1.01
same,normalized growth,"locus YOR083W, strain WHI5 (second series), active compounds read low",1.01
same,normalized growth,"locus YPL055C, strain LGE1, active compounds read low",1.03
CCCCCc1ccc(S(=O)(=O)Nc2ccc3c(c2)C(=O)OC3)cc1,normalized growth,"locus YAR019C, strain CDC15, active compounds read low",0.991
same,normalized growth,"locus YBL105C, strain PKC1, active compounds read low",0.994
same,normalized growth,"locus YBR135W, strain CKS1, active compounds read low",0.981
same,normalized growth,"locus YBR136W, strain MEC1, active compounds read low",0.982
same,normalized growth,"locus YBR160W, strain CDC28, active compounds read low",0.984
same,normalized growth,"locus YDL017W, strain CDC7, active compounds read low",0.985
same,normalized growth,"locus YDL028C, strain MPS1, active compounds read low",0.983
same,normalized growth,"locus YDL101C, strain DUN1, active compounds read low",0.998
same,normalized growth,"locus YDL108W, strain KIN28, active compounds read low",0.982
same,normalized growth,"locus YDL132W, strain cdc53, active compounds read low",0.985
same,normalized growth,"locus YDL214C, strain PRR2, active compounds read low",0.948
same,normalized growth,"locus YDR052C, strain DBF4, active compounds read low",0.998
same,normalized growth,"locus YDR054C, strain cdc34, active compounds read low",0.974
same,normalized growth,"locus YDR226W, strain ADK1, active compounds read low",0.987
same,normalized growth,"locus YDR477W, strain SNF1, active compounds read low",0.972
same,normalized growth,"locus YER123W, strain YCK3, active compounds read low",0.969
same,normalized growth,"locus YER133W, strain GLC7, active compounds read low",0.951
same,normalized growth,"locus YFL009W, strain cdc4, active compounds read low",0.981
same,normalized growth,"locus YFL029C, strain CAK1, active compounds read low",0.983
same,normalized growth,"locus YFR003C, strain YPI1, active compounds read low",0.987
same,normalized growth,"locus YFR019W, strain FAB1, active compounds read low",0.975
same,normalized growth,"locus YFR028C, strain CDC14, active compounds read low",0.985
same,normalized growth,"locus YGR040W, strain KSS1, active compounds read low",0.949
same,normalized growth,"locus YGR052W, strain FMP48, active compounds read low",1.03
same,normalized growth,"locus YGR092W, strain DBF2, active compounds read low",0.992
same,normalized growth,"locus YHR030C, strain SLT2, active compounds read low",0.997
same,normalized growth,"locus YHR079C, strain IRE1, active compounds read low",0.977
same,normalized growth,"locus YHR082C, strain KSP1, active compounds read low",1.02
same,normalized growth,"locus YHR205W, strain SCH9, active compounds read low",0.963
same,normalized growth,"locus YIL147C, strain SLN1, active compounds read low",0.983
same,normalized growth,"locus YJL095W, strain BCK1, active compounds read low",0.967
same,normalized growth,"locus YJL128C, strain PBS2, active compounds read low",0.944
same,normalized growth,"locus YJL157C, strain FAR1, active compounds read low",0.953
same,normalized growth,"locus YJR016C, strain ILV3, active compounds read low",0.977
same,normalized growth,"locus YJR066W, strain TOR1 (second series), active compounds read low",0.937
same,normalized growth,"locus YJR066W, strain TOR1, active compounds read low",1.02
same,normalized growth,"locus YKL048C, strain ELM1, active compounds read low",0.967
same,normalized growth,"locus YKL067W, strain YNK1, active compounds read low",0.959
same,normalized growth,"locus YKL101W, strain HSL1, active compounds read low",0.933
same,normalized growth,"locus YKL193C, strain SDS22, active compounds read low",0.978
same,normalized growth,"locus YKL203C, strain TOR2, active compounds read low",1.02
same,normalized growth,"locus YLR113W, strain HOG1, active compounds read low",0.86 (active)
same,normalized growth,"locus YLR133W, strain CKI1, active compounds read low",0.963
same,normalized growth,"locus YLR403W, strain SFP1, active compounds read low",0.938
same,normalized growth,"locus YML070W, strain DAK1, active compounds read low",0.945
same,normalized growth,"locus YMR001C, strain CDC5, active compounds read low",0.986
same,normalized growth,"locus YMR205C, strain PFK2 (second series), active compounds read low",0.963
same,normalized growth,"locus YMR277W, strain FCP1, active compounds read low",0.982
same,normalized growth,"locus YNL006W, strain LST8, active compounds read low",0.99
same,normalized growth,"locus YNL020C, strain ARK1, active compounds read low",0.966
same,normalized growth,"locus YNL161W, strain CBK1, active compounds read low",0.978
same,normalized growth,"locus YNL183C, strain NPR1, active compounds read low",0.964
same,normalized growth,"locus YNL207W, strain RIO2, active compounds read low",0.967
same,normalized growth,"locus YNL222W, strain SSU72, active compounds read low",0.978
same,normalized growth,"locus YNL307C, strain MCK1 (second series), active compounds read low",0.979
same,normalized growth,"locus YOL078W, strain AVO1, active compounds read low",0.979
same,normalized growth,"locus YOL136C, strain PFK27, active compounds read low",0.948
same,normalized growth,"locus YOR061W, strain CKA2, active compounds read low",0.976
same,normalized growth,"locus YOR119C, strain RIO1, active compounds read low",1.01
same,normalized growth,"locus YOR231W, strain MKK1, active compounds read low",0.917
same,normalized growth,"locus YOR329C, strain SCD5, active compounds read low",0.985
same,normalized growth,"locus YPL031C, strain PHO85, active compounds read low",0.966
same,normalized growth,"locus YPL153C, strain RAD53, active compounds read low",0.951
same,normalized growth,"locus YPL204W, strain HRR25, active compounds read low",0.942
same,normalized growth,"locus YPL209C, strain IPL1, active compounds read low",0.981
same,normalized growth,"locus YPL256C, strain CLN2, active compounds read low",0.923
same,normalized growth,"locus YPR025C, strain CCL1, active compounds read low",0.983
same,normalized growth,"locus YPR106W, strain ISR1, active compounds read low",0.971
same,normalized growth,"locus YPR111W, strain DBF20, active compounds read low",0.954
same,normalized growth,"strain NNK1, active compounds read low",0.976
same,normalized growth,"strain TSCII, active compounds read low",0.988
